Common to all, as to test: NCI-60 one-dose screen, 48 h (100 = growth as untreated, 0 = no growth, -100 = all killed)
In assay [1] the test system is T-47D breast. The note with it: 10 µM.
Assay [2] relates to BT-549 breast. The note with it: 10 µM unless noted.
In assay [3] the test system is MDA-MB-435 melanoma. Conditions: 10 µM unless noted.
The subject of assay [4] is SW-620 colon. Conditions: 10 µM unless noted.
Assay [5] concerns MCF7 breast. The note with it: 10 µM unless noted.
For assay [6], the system named is HCT-116 colon. Conditions: 10 µM unless noted.
Assay [7] has as its system HCC-2998 colon. The note with it: 10 µM unless noted.
For assay [8], the system named is KM12 colon. Conditions: 10 µM unless noted.

This is part of a sample that, as a whole, favours compounds with a hit. Of some 83,000 tested, about 20% had one in any assay.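 Compound tested at a single concentration for 48 hours in 96-well plates; a percent growth value below 10 was scored as active.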 A number with no mark means an inactive call. Active and inactive are the calls of the source.

In the case of `CC1(C)CC(=O)C2=C(C1)Nc1cc3c(cc1C2c1ccc(F)cc1)OCO3` (configuration not stated), the growth in assay [1] is 85.3%; in assay [2] it was 110%; in assay [3] it was 102%; in assay [4] it was 104%; in assay [5] it was 90.6%; in assay [6] it was 96.7%. Further, the growth in assay [7] was 102%; in assay [8], 99.3%.
`C=C(C)CCCC(C)CC#N` (configuration not stated): the growth is 92.7% in assay [1]; 95.9% in assay [2]; 104% in assay [3]; 115% in assay [4]; 99.3% in assay [5]; 97.5% in assay [6]. The values for the growth in assay [7] and in assay [8] were 104% and 95%, respectively.
Turning to `O=C(CCCCCCC(=O)Nc1ccc2c(c1)/C(=C/c1ccc[nH]1)C(=O)N2)NO`, the growth is -0.107% (active) in assay [1]; 29.7% in assay [2]; -1.97% (active) in assay [3]; -27% (active) in assay [4]; 17.2% in assay [5]; -36.8% (active) in assay [6]. In addition, the values for the growth in assay [7] and in assay [8] were 3.74% (active) and -14.4% (active), respectively.
Consider `Cc1nc2cc(Nc3nc(Nc4ccc(F)cc4)nc(-c4ccc(Cl)cc4)n3)ccc2n1Cc1ccccc1`, for which the growth in assay [1] was 30.7%; in assay [2], 101%; in assay [3] it was 66.2%; in assay [4] it was 68.1%; in assay [5], 42.4%; in assay [6] it was 50.3%. In addition, the growth in assay [7] was 81.6%; in assay [8], 37.2%.
Take `COc1ncc(F)c(OC)n1`: the growth in assay [1] is 104%; in assay [2], 108%; in assay [3], 106%; in assay [4], 107%; in assay [5], 96.6%; in assay [6] it was 101%. Further, the growth was 110% in assay [7] and 105% in assay [8].
Consider `COc1cc2nc(N3CCC[C@H](NC4=CC(=O)c5ccccc5C4=O)C3)nc(N)c2cc1OC`, for which the growth in assay [1] is -56.2% (active); in assay [2], 105%; in assay [3], -96.1% (active); in assay [4], -45.1% (active); in assay [5], -77.3% (active); in assay [6], -85.3% (active). In addition, the figures for the growth in assay [7] and in assay [8] were 92.9% and -39.2% (active), respectively.
Turning to `Cc1c(NCC(=O)Nc2nc3ccccc3[nH]2)c(=O)n(-c2ccccc2)n1C`, the growth is 97.8% in assay [1]; 110% in assay [2]; 103% in assay [3]; 103% in assay [4]; 89.4% in assay [5]; 101% in assay [6]. In addition, the results for the growth in assay [7] and in assay [8] were 114% and 112%, respectively.
`Nc1ccccc1-c1n[nH]c(=O)[nH]c1=O`: the growth was 114% in assay [1]; 111% in assay [2]; 100% in assay [3]; 101% in assay [4]; 102% in assay [5]; 93.3% in assay [6]. Besides, the growth in assay [7] was 101%; in assay [8] it was 107%.
On to `C=CC[P+](c1ccccc1)(c1ccccc1)c1ccccc1`, for which the growth is 16.5% in assay [1]; 47.5% in assay [2]; 32.3% in assay [3]; 79.7% in assay [4]; 27.2% in assay [5]; 36.7% in assay [6]. Moreover, the growth in assay [7] was 51.7%; in assay [8], 31.3%.
On to `CC(C)N1CCN(c2ccc(OC[C@H]3CO[C@](Cn4cncn4)(c4ccc(Cl)cc4Cl)O3)cc2)CC1`, for which the growth in assay [1] was 105%; in assay [2], 84.4%; in assay [3] it was 69.7%; in assay [4] it was 98.4%; in assay [5] it was 95%; in assay [6], 77.7%. The growth in assay [7] is 104%; in assay [8], 95.4%.
As for `CN1CCc2c(Sc3ccc(C(=O)NO)cc3)c3ccccc3n2C1`, the growth in assay [1] was 39.7%; in assay [2] it was 76.9%; in assay [3] it was 23.7%; in assay [4], 19.6%; in assay [5], 32.5%; in assay [6] it was 3.85% (active). In addition, the growth was 66.5% in assay [7] and 53.9% in assay [8].
As to `Nc1nc(N)c(C=Nc2ccc(Br)cc2)c(Nc2ccc(Br)cc2)n1`, the growth is 76.8% in assay [1]; 69.3% in assay [2]; 84.7% in assay [3]; 99.7% in assay [4]; 72.7% in assay [5]; 78.5% in assay [6]. In addition, the growth is 83.5% in assay [7] and 86.3% in assay [8].
As for `CN1CCN(c2nc(-c3ccncc3)nc3sc4c(c23)CCCCCC4)CC1`, the growth in assay [1] is 90.9%; in assay [2], 44.3%; in assay [3], 77.7%; in assay [4], 77.1%; in assay [5], 60.6%; in assay [6] it was 56.5%. Further, the growth was 37.4% in assay [7] and 90.9% in assay [8].
As for `COc1cc(C(=O)/C=C/c2c(-c3cccs3)nc3sccn23)cc(OC)c1OC`, the growth in assay [1] was -1.93% (active); in assay [2] it was 5.79% (active); in assay [3] it was 2.16% (active); in assay [4] it was 8.66% (active); in assay [5], 11%; in assay [6] it was -14.3% (active). Moreover, the growth in assay [7] was -11.9% (active); in assay [8] it was -27.2% (active).

These data come from PubChem BioAssay (NCI).
